Measured values published in ChEMBL document CHEMBL1157539, “Thousands of chemical starting points for antimalarial lead identification” (Nature, 2010).

Legend:
Format in all cases: functional
Plasmodium falciparum [1] = test: GSK_TCMDC: Inhibition of Plasmodium falciparum 3D7 in whole red blood cells, using parasite LDH activity as an index of growth. Test compounds present at 2uM
Plasmodium falciparum [2] = test: GSK_TCMDC: Inhibition of Plasmodium falciparum Dd2 in whole red blood cells, using parasite LDH activity as an index of growth. Test compounds present at 2uM
HepG2 = test: GSK_TCMDC: Percent inhibition of human HepG2 cell line. Test compounds present at 10uM.

Row | Compound | Inhibition (Plasmodium falciparum [1]) | Inhibition (Plasmodium falciparum [2]) | Inhibition (HepG2)
1 | CCCOc1ccc(C(F)(F)F)cc1NC(=O)c1nc2nc(C)cc(C)n2n1 | 90% | 88% | 7%
2 | Cc1cc(-c2ccc(Cl)cc2)c2c(N)c(C(=O)Nc3ccc(F)cc3)sc2n1 | 97% | 87% | 12%
3 | Cc1[nH]c(C)c(-c2ccc(OCc3cc(F)cc(F)c3)nc2)c(=O)c1Cl | 97% | 97% | 20%
4 | Cc1cc(N[C@@H](Cc2ccccc2)C(=O)NCCc2ccccc2)nc(NCCc2ccccc2)n1.O=C(O)C(F)(F)F | 100% | 57% | 0%
5 | O=C(c1cc(C(=O)Nc2ccccc2)c(=O)n(-c2ccccc2)c1)c1cc(Cl)ccc1O | 100% | 95% | 9%
6 | CC(=O)Nc1ccc(C(=O)Nc2ccc(-c3cccc(-c4nc5cccc(C)c5[nH]4)c3)cc2)cn1 | 99% | 74% | 36%
7 | COc1ccc2c(O)c(C3CCC(c4ccc(Cl)cc4)CC3)c(C)nc2c1 (configuration not stated) | 97% | 84% | 2%
8 | Cc1ccc(CNc2cc(C(F)(F)F)nc(-c3ccc(S(C)(=O)=O)cc3)n2)cc1 | 89% | 72% | 2%
9 | COc1ccc(C)c(Nc2ccnc(Nc3cccc(-c4nc5ccccc5[nH]4)c3)n2)c1.Cl | 98% | 35% | 27%
10 | N#Cc1cccc(-c2cnc(N)c(-c3nc4cc(S(N)(=O)=O)ccc4[nH]3)c2)c1 | 100% | 99% | 16%
11 | CCCC(=O)c1cnc2cc(O)ccc2c1Nc1ccccc1C | 99% | 93% | 14%
12 | CC(C)c1sc(N2CCN(C)CC2)nc1C(=O)NCCc1ccc(Cl)c(Cl)c1.O=C(O)C(F)(F)F | 98% | 79% | 10%
13 | Cc1cccc(CNc2nc(C)cc(N[C@@H](CC(C)C)C(=O)NCc3cccc(F)c3)n2)c1.O=C(O)C(F)(F)F | 91% | 32% | 13%
14 | O=C(/C=C/c1ccc(C(F)(F)F)cc1)NCCCCCN1CCC(c2c[nH]c3ccccc23)CC1 | 100% | 22% | 96%
15 | NCCNc1ccc([N+](=O)[O-])cc1C(=O)Nc1cccc(C(F)(F)F)c1 | 94% | 33% | 1%
16 | COc1ccccc1Cc1nc2ccccc2nc1SCC(=O)Nc1cccc(C(F)(F)F)c1 | 97% | 91% | 8%
17 | CC(=O)Nc1cccc(C(=O)Nc2cccc(-c3cccc(-c4nc5cc(F)ccc5[nH]4)c3)c2)c1 | 100% | 44% | 51%
18 | COc1ccccc1-n1ccnc1SCC(=O)Nc1cc(C(F)(F)F)ccc1Cl | 97% | 97% | 0%
19 | CC(C)CN(c1nc(C(=O)NNC(=O)[C@H](CC2CC2)NC(=O)c2cc3cc(OCCN(C)C)ccc3o2)cs1)C1CC1 | 87% | 97% | 0%
20 | COc1cc(NC(=O)CCCCCCCN2CCN(C)CC2)c2ncccc2c1 | 95% | 83% | 2%
21 | CC(C)CCNc1nc2ccccc2nc1Nc1cccc(C(F)(F)F)c1 | 98% | 99% | 12%
22 | Cc1ccc2[nH]c(/C=C/c3cccc4cc[nH]c34)nc2c1 | 100% | 92% | 9%
23 | COc1ccc(C(=O)N2CCC(CN3CCOC(c4ccccc4)(c4ccccc4)C3)CC2)cc1 | 95% | 96% | 19%
24 | Cl.Fc1cccc(COc2ccc(Nc3ncnc4ccc(-c5nnc(C(F)(F)F)o5)cc34)cc2Cl)c1 | 100% | 77% | 14%
25 | c1ccc(-c2ccc(-c3nc4ccccc4[nH]3)cc2)cc1 | 93% | 83% | 10%
26 | CN(C)C(=O)n1cnc(S(=O)(=O)N(C)c2ccc(Cl)cc2)n1.Cl | 88% | 80% | 7%
27 | Oc1ccc(Br)cc1-c1nc2ccc(Cl)cc2nc1-c1cc(Br)ccc1O | 100% | 64% | 0%
28 | Cn1nc(-c2cccc(CNCc3ccccc3)c2)c2cnc(NC3CCCC3)nc21 | 85% | 11% | 5%
29 | COc1ccc(S(=O)(=O)NC2CCN(CCCOc3ccnc4cc(Cl)ccc34)C2)cc1OC (configuration not stated) | 91% | 56% | 8%
